In all, about 96,000 compounds went through this assay and about 20,000 (21%) were called active.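 How the source made its calls: active means CYP2C19 inhibition above a set limit at 5 µM in the primary screen (cut at about 50% in these data); inactive means the rest.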 The list is a sample of the results.
The compounds below were run against Cytochrome P450 2C19 (Homo sapiens) (UniProt P33261) (assay: blockers of cytochrome P450 2C19 activity – biochemical, luminescence, ADME assay, primary screen (AID 778;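 further: plate controls were negative control wells for no effect and 2.5 mM tranylcypromine positive control for full effect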)). Conditions: CYP2C19 Supersomes, luciferin-H EGE luminescence, 30 min; at 5 µM; hits give high values.
Cytochrome P450 2C19 (Homo sapiens), sequence (P33261 whole entry, looked up): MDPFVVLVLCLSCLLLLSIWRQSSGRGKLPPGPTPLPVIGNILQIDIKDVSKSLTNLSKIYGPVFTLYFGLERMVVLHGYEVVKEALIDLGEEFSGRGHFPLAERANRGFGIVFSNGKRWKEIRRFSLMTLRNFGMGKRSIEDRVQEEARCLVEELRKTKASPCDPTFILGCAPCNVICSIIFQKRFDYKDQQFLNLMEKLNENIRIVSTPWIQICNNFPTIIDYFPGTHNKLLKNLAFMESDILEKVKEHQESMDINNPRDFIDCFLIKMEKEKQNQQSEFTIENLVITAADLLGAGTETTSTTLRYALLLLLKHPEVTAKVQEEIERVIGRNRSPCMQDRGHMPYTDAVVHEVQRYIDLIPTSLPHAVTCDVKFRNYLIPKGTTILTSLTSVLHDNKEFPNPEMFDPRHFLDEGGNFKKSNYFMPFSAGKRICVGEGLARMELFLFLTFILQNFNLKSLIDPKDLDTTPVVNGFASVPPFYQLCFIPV

inhibition, inactive:
O=C(O)CC(c1ccccc1)n1cnnn1 (stereo not given) -12.4%
Nc1nc(Br)c2ccccc2c1-c1ccc(F)cc1 18.7%
COc1ccc(CCNC(=O)CCCCn2c(=O)[nH]c3ccccc3c2=O)cc1OC 16.8%
Cc1[nH]c2ccc(S(N)(=O)=O)cc2c1C 13%
COC(=O)c1ccc(S(=O)(=O)N2CCC(c3nc4ccccc4o3)CC2)cc1 8.7%
COc1ccc(Cc2nnc(SC)[nH]c2=O)cc1 -4.5%
O=C(CSc1nnc(-c2ccccn2)n1-c1ccccc1)Nc1ccc2c(c1)OCO2 5%
Cc1nc2cc(NC(=O)NCc3ccccc3)ccc2o1 -8.7%
CC(CN1CCCCC1)OC(=O)c1ccccc1Cl (stereo not given) 38.8%
Cc1nnc(NC(=O)Cn2c(=O)sc3ccccc32)s1 47.6%
Cc1ccc(S(=O)(=O)c2ccc(Oc3ccccc3)cc2)cc1 -11.2%
O=C(Nc1ccon1)c1cccc(Cl)c1 14.4%
CCOc1ccccc1C1CC(c2ccccc2)Nc2nc(N)nn21 (stereo not given) 44.9%
CCOC(=O)N1CCC(C(N)=O)CC1 5.4%
CCN(CC(=O)NCc1cccs1)c1nnnn1-c1ccccc1 27.1%
CCOC(=O)NC(C(F)(F)F)(C(F)(F)F)P(=O)(c1ccccc1)c1ccccc1 -3.8%
O=C(Nc1c2c(nn1-c1ccc(F)cc1)CS(=O)C2)C12CC3CC(CC(C3)C1)C2 (stereo not given) 9.1%
C(=N\n1cnnc1)/c1cccnc1 -5.3%
Cc1cc(C(F)(F)F)nn1-c1nc(-c2ccco2)cc(C(F)(F)F)n1 2.2%
CCOC(=O)C1=C(c2ccccc2)O/C(=C(/C(=O)OC)C(F)(F)F)S1 11.1%
CCc1c(C)sc(NC(=O)OC)c1C(=O)N1CCOCC1 -0.7%
Cc1nc(-c2ccccc2)sc1C(=O)/C=C/c1ccccc1 16.8%
CCOC(=O)c1cnc(SCC(=O)Nc2cccc(OC)c2)nc1N -12.1%
CCOC(=O)c1c(N)sc(C(C)=O)c1C 22.5%
Cc1ccc(C)c(S(=O)(=O)n2cnc3ccccc32)c1 -11.2%
CCOC(=O)N1CCN(C(=O)C2CC(c3ccc(F)cc3)=NO2)CC1 (stereo not given) 1.7%
c1csc(CN2CCN(Cc3cccs3)C2c2cccs2)c1 16.8%
CCC1Oc2ccc(Cl)cc2N(CC(=O)O)C1=O (stereo not given) -3.7%
CC(=O)c1ccc(-n2nnnc2SCC(=O)N2CCN(C(=O)c3ccco3)CC2)cc1 -3.8%
CCCS(=O)(=O)C(=C1Nc2ccccc2N1)S(=O)(=O)CCC 8.6%
N#Cc1c(NC(=O)CCCN2C(=O)c3ccccc3C2=O)oc(-c2ccccc2)c1-c1ccccc1 24.8%
Cc1cccc(NC(=O)C2CCCN2S(=O)(=O)c2ccc(F)cc2)c1C (stereo not given) 16.2%
Cc1ccc(NC(=O)N2CCC(O)(c3cccnc3)CC2)cc1 2.2%
CC(C)OC(=O)c1sc2nc3c(cc2c1N)C(=O)CCC3 7.1%
CCNC(=S)Nc1cccc(Cl)c1C 48%
Cc1ccc(C(=O)N(CN2CCCC2=O)c2ccc(F)cc2)cc1 -14.3%
COC(=O)c1ccc(C(=O)Nc2cc(Cl)ccc2Cl)cc1NC(=O)c1ccccc1C 4.7%
COc1ccc(N(CC(=O)N/N=C/c2cccc3c2OCCO3)S(=O)(=O)c2ccc(NC(C)=O)cc2)cc1 33.4%
COc1ccc(NC(=O)/C(Cl)=C(/Cl)S(=O)Cc2ccc(C)cc2)cn1 (stereo not given) 33.8%
O=C(Cc1cccs1)N1CCCC(c2nc(-c3ccc(S(=O)(=O)N4CCCC4)cc3)no2)C1 (stereo not given) 7.4%
CN1CCN(C(=O)C2C3C=CC(C3)C2C(=O)O)CC1 (stereo not given) 33.8%
COc1ccc2c(CC(=O)Nc3nnc(C4CC4)s3)coc2c1 12.6%
Cc1cc(C)c2nc(N3CCCC3)c(C#N)cc2c1 -2.3%
CCC(=O)NNc1cc(=O)c2c(=O)n(C)c(=O)n(C)c2[nH]1 11.1%
N#CCCN(CCC#N)c1nnc(-c2ccccc2)s1 29%
CC(C)OC(=O)C(C#N)c1nc2ccccc2nc1N1CCN(Cc2ccc3c(c2)OCO3)CC1 (stereo not given) 2.4%
O=C(Cn1nnc2ccccc2c1=O)Nc1cc(C(F)(F)F)ccc1N1CCOCC1 31%
O=C(Nc1ccc(F)c(Cl)c1)C1CCN(S(=O)(=O)c2cccnc2)CC1 41.7%
CCCN1C(=O)C(NS(=O)(=O)c2ccc(N)cc2)(C(F)(F)F)C(C(=O)OC)=C1C (stereo not given) 6.9%
Cc1cc(=O)cc(C)[nH]1 4.5%
CC1(C)CC(=O)NC=C(c2ccccc2)C1 23.8%
O=C(Oc1ccccc1)Oc1ccc2c(c1)oc(=O)c1ccccc12 -10.9%
CCC(=O)Nc1sc(C(=O)N2CCCCC2)c(C)c1C#N 19.7%
Cc1ccc(N2C(=O)CC(Sc3ncn[nH]3)C2=O)cc1 (stereo not given) 5.4%
CCC(C(=O)Nc1ncccn1)(C(F)(F)F)C(F)(F)F -8.1%
CC1CN(C(=O)CN2C(=O)NC(C)(c3ccccc3)C2=O)CC(C)O1 (stereo not given) -12.4%
CCN(CC)c1ccc(/C=N/Nc2nc(C)cc(=O)[nH]2)cc1 7.4%
COc1ccc(C(=O)Nc2ccc3c(c2)OCO3)cc1OC 39.8%
COC(=O)C1=C(N)Oc2cc(C)oc(=O)c2C1c1cccnc1 (stereo not given) 38.3%
CCn1c(CNc2ccc(OC)cc2)nnc1SCC(=O)c1ccc(OC)cc1 33.9%
CCOc1ccc(S(=O)(=O)N2CCCCCC2)c2ccccc12 32.3%
COCCNC(=O)Cn1cc2c(n1)CCCCC2 -6.8%
Cc1ccc(S(=O)(=O)NC(C)C(=O)Nc2ccccc2C(=O)N2CCCC2)cc1 (stereo not given) 21.6%
Cc1ccnc(NC(=O)c2ccc(NC(=O)c3ccco3)cc2)c1 13.1%
Cc1ccc(-c2c3c(=O)n(C)c(=O)n(C)c3cn2-n2cnnc2)cc1 -18.4%
c1ccc2c(c1)C(=NC1CCCCC1)NC2=NC1CCCCC1 4.5%
CC(=O)N1CCN(C(=O)c2cccc(S(=O)(=O)Nc3ccc(C)cc3)c2)CC1 11.6%
CCN1C(=O)/C(=C2\SC(N3CCCCC3)=NC2=O)c2ccccc21 19.9%
CCOc1ccccc1C1C(C(=O)OC)=CN(C)C=C1C(=O)OC 33.6%
CCN(c1ccccc1)S(=O)(=O)c1ccc(N)cc1 12.9%
CCS(=O)(=O)N1CCCC(C(=O)NCCCN(C)Cc2ccccc2)C1 (stereo not given) -3%
Cc1cc(C(=O)OCC(=O)c2c(N)n(C)c(=O)n(C)c2=O)c(C)o1 7.9%
CCOn1c(SC(C)C)nc2ccccc2c1=O -0.2%
O=C(NCc1ccco1)c1sc2cccc(F)c2c1Cl -8.9%
Cc1cnc(NC(=O)CSc2nnc(C)s2)s1 19.7%
Cc1ccc(Cn2nnc3c(=O)n(CC(=O)N4CCCCC4)cnc32)cc1 34%
COCCCn1c(Cc2csc(Nc3cccc(Cl)c3)n2)nnc1SCC(=O)OC1CCCCC1 27.4%
O=C(NC(=O)c1ccccc1)NC(=O)c1ccccc1 21.7%
CCN(CC)c1nc(-c2ccccc2)cc(C(F)(F)F)c1C#N 11.4%
O=P(O)(CN1CCCCC1)CN1CCCCC1 -0.9%

inhibition, active:
Cc1ccc(C(=O)/C=C/c2c(C)nn(-c3ccccc3)c2Cl)cc1 76.2%
Cc1cc(C)cc(N(CC(=O)N2CC=C(c3ccccc3)CC2)S(=O)(=O)c2c(C)noc2C)c1 89.1%
COc1ccc(C(=O)N2CCc3cc(OC)c(OC)cc3C2c2cccc([N+](=O)[O-])c2)cc1 (stereo not given) 53.7%
CC(C)CNC(=O)CC(c1ccccc1)c1c(O)ccc2ccccc12 (stereo not given) 58.9%
Cc1ccc(SCC(=O)c2cc(C)c(OC(=S)N(C)C)c(C)c2)cc1 66.7%
C=CCOc1ccc(/C=N/n2cncn2)cc1OC 96.6%
ONC(=Nc1ccc(Cl)cc1)c1ccccc1Cl 84.3%
CCCN(CCC)C(=O)C1c2ccccc2Oc2ccccc21 57.1%
CCOc1ccc(C(=O)Nc2ccncc2)cc1 97.9%
O=C(CN1CCN(S(=O)(=O)c2ccc(F)cc2)CC1)Nc1ccccc1F 57.1%
CCn1nnc(NC(=O)c2cc(Cl)c(OC)c(Cl)c2)n1 61.3%
O=C(Nc1ccc(Cl)cc1)OCc1cc(-c2ccccc2)on1 76.4%
CCN(Cc1ccncc1)C(=O)c1cccc(S(=O)(=O)N2CCOCC2)c1 97%
COC(=O)CSC1=C(C#N)C(c2ccccc2OC)C(C(=O)OC)C(=O)N1 (stereo not given) 55.4%
O=C(CSCc1c(F)cccc1Cl)NCC1CCCO1 (stereo not given) 52.6%
O=C(Nc1cccnc1)c1noc2c1CCCCC2 64.2%
COc1cc(/C=N/O)cc(Br)c1OS(=O)(=O)c1ccc(C)cc1 73.4%
COc1cc(-c2nn3c(-c4cccc(C)c4)nnc3s2)cc(OC)c1OC 79.2%
CSc1cccc(NC(=O)C2CCCN2S(=O)(=O)c2ccc3c(c2)CCC(=O)N3)c1 (stereo not given) 56.8%
Brc1ccc(OCCn2ccnc2)cc1 91.7%
